Results: the supplement of paper PMC10338343
± gives the standard deviation.

System: MILI (PIWIL2) piRISC loaded with piRNA #1 (26 nt)
Test: pre-steady-state target cleavage rate (min^-1); guide: piRNA #1 5'p-UGAGGUAGUAGGUUGUAUAGUAUCCA; MIWI and MILI are mouse PIWI proteins and EfPiwi is from a freshwater sponge; tags in brackets are library labels; higher = faster piRNA-guided slicing of the target
Details: auxiliary factor: 500 nM mouse GTSF1
How it was run: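 In this Cleave-'n-Seq assay, uncleaved targets were sequenced and normalised to depth and to weakly complementary targets. They came from a transcribed, DNA-blocked target RNA library […] mixed with 1 nM active affinity-purified piRISC carrying one synthetic guide, with or without 500 nM GTSF1 partner protein, in HEPES–potassium acetate buffer at 33 °C for 0–8 or 0–960 min. After three trials were pooled and k3 was capped at 0.0001 min^-1, the pre-steady-state cleavage rate was obtained from a burst-and-steady-state fit.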
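Note: 1 nM active piRISC with 0.1 nM target library at 33 °C single turnover.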

| Sequence | pre-steady-state target cleavage rate |
| --- | --- |
| GGAGACCAUACUAUUCAACCUAGUACCUCA | 0.0559 ± 0.011 |
| GGAGUGGAUACUAAACAACCUACUACGUCA | 0.0421 ± 0.0062 |
| GGAGACCUAUCUAUACAACCUACUAUCCUCA | 0.193 ± 0.023 |
| GGAGAGGUUUCUAUACAACCUACUACCUCA | 0.14 ± 0.013 |
| GGAGACCUAACUUUACAUCCUACUACCUCA | 0.143 ± 0.025 |
| GGAGACCUAUGAAUACAACCUACUACCUCC [g2:g18:cont:t1C] | 0.0111 ± 0.0027 |
| GGAGACCUUACUAUUCUACCUACUACCUCA | 0.124 ± 0.0096 |
| GGAGACGAUACUAUACUACCUAGUACCUCA | 0.0742 ± 0.015 |
| GGAGACCUAUGUUUACAACCUACAACCUCA | 0.0131 ± 0.0031 |
| GGAGACCUAUGAUAUGUUCAUACUACCUCA | < 0.0001 |
| GGAGACCUAUGAUAUGUUCCUACUUACCUCA | < 0.0001 |
| GGAGACCAUACUAAACAAGCUACUACCUCA | 0.236 ± 0.018 |
| GGAGACCUAUGAAUACAACCUACUAUCUCA | 0.00527 ± 0.0017 |
| GGAGUGGAUACUAUAGUUCCUACUACCUCA | 0.169 ± 0.0095 |
| GGAGACCUAUGAUAUGUGCCUACUACCUCA | < 0.0001 |
| GGAGACCUAUGAAUACAACCUACUACCGUCA | 0.00898 ± 0.0024 |
| GGAGACCUAUGUAAACAACCUACUACGUCA | 0.00279 ± 0.0027 |
| GGAGACCUUACUAUACUACCUAGUACCUCA | 0.035 ± 0.0072 |
| GGAGACCUUACUAUACAACCUACUAUCCUCA | 0.194 ± 0.022 |
| GGAGACCUAUGAAUACAAGCUACUACCUCA | 0.0349 ± 0.0069 |

| Sequence | pre-steady-state target cleavage rate |
| --- | --- |
| GGAGACCAUACUAUACAAGCUUCUACCUCA | 0.036 ± 0.007 |
| GGAGACCAUACAAUACAACCUACAACCUCA | 0.136 ± 0.014 |
| GGAGACCUAUGAUAUCAAGCUACUACCUGA | 0.00472 ± 0.003 |
| GGAGACCUAUCUAUACAACCUACUACCCA | 0.098 ± 0.019 |
| GGAGACCUAUCUUACAACCUACUACCUCA | 0.0336 ± 0.0082 |
| GGAGAGGAUACUAUAGAACGUACUACCUCA | 0.00602 ± 0.0021 |
| GGAGACCUAUGUAUACAAGGUACUACCUCA | 0.0261 ± 0.0047 |
| GGAGACCAUACUAUACAACCUAGCUACCUCA | 0.0804 ± 0.012 |
| GGAGACCAUACUAUACCAACCUACUACCUCA | 0.0299 ± 0.0075 |
| GGAGACCUUACUAUACUACCAACUACCUCA | 0.00617 ± 0.0026 |
| GGAGACCAUACUAUACAACCUACAACCUCA | 0.189 ± 0.024 |
| GGAGACCUAUGAUAUGAACCUACUUACCUCA | < 0.0001 |
| GGAGACCUAUGAUAACAACCUACUGACCUCA | 0.00368 ± 0.0025 |
| GGAGUGGAUACUAUACUUGCUACUACCUCA | 0.0633 ± 0.0052 |
| GGAGACCUAUGAUUACAACCUACUACGCUCA | 0.0104 ± 0.0039 |
| GGAGACCUAUGUAUUCAACCUACUACCUCA | 0.0588 ± 0.0091 |
| GGAGUGGAUACUAAUGAACCUACUACCUCA | 0.0477 ± 0.0065 |
| GGAGACCUAUGUAUACUACCUACUACGUCA | 0.0155 ± 0.0032 |
| GGAGACCUAUGUUUACAACCUUCUACCUCA | 0.00358 ± 0.0029 |
| GGAGACCUUACUAUACAACCUACUACGACA | 0.119 ± 0.021 |
